tim10-1 inh – tim10-1 yeast growth inhibition; S. cerevisiae tim10-1 ts strain growth, BacTiter-Glo, 24 h; inhibition, % at 20 µM; 330,000 tested, 2.2% active;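 active means inhibition of at least 40%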;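 further: mutant grown at 25 °C; 0% = DMSO wells with yeast and 100% = wells holding no yeast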
NALP1 yeast inh – blocks the NALP1 inflammasome reconstituted in yeast; S. cerevisiae NALP1/ASC/caspase-1 growth, X-gal OD620, 72 h; inhibition, % at 10 µM; 280,000 tested, 0.61% active; AID 2071; in the data active means inhibition mostly above about 24%, no sharp cut-off; inactive means mostly below about 32%
tim23-1 inh – tim23-1 yeast growth inhibition. 330,000 tested, 1.3% active. AID 463212. inhibition, % at 20 µM. S. cerevisiae tim23-1 growth, BacTiter-Glo luminescence, 24 h;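 active means growth inhibition of the mutant yeast at or above 50%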;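 further: temperature-sensitive mutant grown at 25 °C; plate controls were DMSO-treated mutant yeast for no effect and medium wells lacking yeast for full effect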
TIM10 inh – inhibits growth of TIM10 yeast strain. S. cerevisiae TIM10 strain growth, BacTiter-Glo luminescence, 24 h. AID 463195. inhibition, % at 10 µM. 330,000 tested, 1.4% active;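 active means inhibition of 40% or more at the single tested concentration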;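 further: wild-type TIM10 isogenic control strain grown at permissive 25 °C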
NALP3 yeast inh – NALP3 inhibition in yeast | Yeast reconstituted NLRP3/ASC/caspase-1, beta-gal luminescence, 24 h | inhibition, % at 10 µM | 330,000 tested, 0.39% active;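 active means inhibition of 50% or more; inactive means inhibition below 50%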;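 further: plate controls were induced DMSO wells for no effect and uninduced yeast grown without galactose for full effect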
SKKanGAS inh – inhibitors of SKKanGAS S. pyogenes growth in kanamycin (SK-promoter or general growth effect); 300,000 tested, 1.3% active; AID 1662; inhibition, % at 7.5 µM; BacTiter-Glo, 6 h;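 active means mean replicate score, as percent of positive control median, at least 50; inconclusive means mean below 50 but one replicate at or above 50; inactive means mean and every replicate below 50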;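 further: strain carries kanamycin resistance gene driven by streptokinase promoter and grows in 40 µg/ml kanamycin; loss of luminescence reflects streptokinase promoter inhibition or plain growth inhibition; 0% = median of DMSO wells and 100% = positive control at its reference dose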
Starred values were filed as active, the others as inactive; ? = inconclusive; · = no result given. The list is not random: actives were taken first. Their share in the collection is about 4.9%.

SMILES	tim10-1 inh	NALP1 yeast inh	tim23-1 inh	TIM10 inh	NALP3 yeast inh	SKKanGAS inh
CCCNC(=O)c1ccccc1NC(=O)c1cccc(-n2cnnn2)c1	9	·	8	4	1	·
CC(=O)c1ccc(Nc2cc(C)nc3c(C)cccc23)cc1	17	28*	4	7	10	2
O=c1[nH]c2ccccc2nc1C(F)(F)F	12	37*	0	1	7	-5
CCSc1nnc(-c2c[nH]c3ccccc23)o1	-6	37*	16	-8	29	-2
CCOC(=O)c1ccc(-c2ccc(-c3cc(=O)oc4cc(OC)c(OC)c(OC)c34)cc2)cc1	21	·	33	-3	·	·
CC(C)OCCOc1ccc2oc(-c3ccco3)cc(=O)c2c1	20	4	23	-5	42	-10
Cn1nc(-c2ccccc2)c(CSc2ccccc2)c1Cl	7	-16	-4	4	18	62*
Cc1ccc(C2=NN(C(=O)CSc3nnnn3C)C(c3ccco3)C2)cc1 (stereo unspecified)	3	·	21	9	10	·
O=C(NC(=S)Nc1ccccc1O)c1ccc(-c2ccc(Cl)cc2)o1	14	-8	0	-5	24	53*
Cc1cccc(C)c1NC(=O)CN1C(=O)S/C(=C\c2cccn2C)C1=O	13	40*	5	13	8	-16
Cc1cccc(NC2=Nc3ccccc3N3C2=Nc2c(c(C)nn2-c2ccccc2)C3c2ccc(O)c(O)c2)c1 (stereo unspecified)	6	3	-2	11	11	99*
Cc1cc2c(cc1C)-c1c(ssc1=Nc1ccc(S(N)(=O)=O)cc1)C(C)(C)N2	10	7	3	9	7	50*
Cc1nnc(SCC2=C(C(=O)O)N3C(=O)C(NC(=O)c4cccc(F)c4F)C3SC2)s1 (stereo unspecified)	-3	-8	8	2	14	120*
O=C(Nc1cccc(Cl)c1N1CCCC1)c1ccc(Br)o1	14	12	12	-43	19	70*
Cc1cccc(CN2CCSCC2)c1	-16	-57	-1	0	25	-2
O=C(Nc1nnc(-c2ccccc2)o1)c1nc2ccccc2s1	8	7	13	6	9	92*
Cc1c(C)n(C(=O)CN2CCC(C)CC2)c2ccccc12	14	21	7	-10	16	-3
CCOC(=O)CSc1nnc(-c2ccc(S(=O)(=O)N3CCC(C)CC3)cc2)o1	30	13	20	-3	3	4
COC(=O)c1ccc(/C=C/c2ccc3cccc(OC)c3n2)cc1	28	42	28	6	15	?
C=CCn1c(CCC(O)COCCC)n[nH]c1=S (stereo unspecified)	11	-3	1	-17	5	1
CC(=O)NC(c1ccc(C)cc1)c1cc([N+](=O)[O-])c2cccnc2c1O (stereo unspecified)	37	-5	-13	25	22	?
CCc1ccccc1NC(=O)COc1cccc(-n2cnnn2)c1	4	4	6	-1	19	0
CCOc1ccc(-c2nc(CSCC(=O)NC3CC3)c(C)o2)cc1	15	6	21	-2	14	-5
Cc1oc(-c2ccccc2F)nc1CS(=O)(=O)CC(=O)NCCN1CCCC1	16	29*	14	10	3	2
CC(C)NC(=S)N(C)C1(c2ccccc2Cl)CCCCC1=O (stereo unspecified)	28	·	29	2	9	2
SMILES	tim10-1 inh	NALP1 yeast inh	tim23-1 inh	TIM10 inh	NALP3 yeast inh	SKKanGAS inh
O=C(Cc1cccs1)N1CCN=C1SCc1ccccc1F	16	4	24	3	17	-3
Cn1c(N)c(C(=O)CSc2nnc(-c3ccccc3F)n2C2CC2)c(=O)n(C)c1=O	6	34*	7	8	12	-3
COc1ccc(/C(=N/Nc2ncnc3ccccc23)C(=O)O)cc1	-14	-24	-14	-9	-2	-1
CCC(C)c1ccccc1N1CC(C(=O)Nc2ccc(S(=O)(=O)N3CCOCC3)cc2)CC1=O (stereo unspecified)	5	·	-9	11	9	-7
CCOC(=O)c1sc2nc(Cc3ccc(Cl)cc3)[nH]c(=S)c2c1C	-25	0	-15	-4	14	58*
O=C(CNC(=O)c1ccc(Br)o1)Nc1ccncc1	2	·	2	-2	23	-16
Cc1cccc(C2=NN(c3ccccc3)[C@@H](C(=O)N3CCOC3=O)[C@@H]2C)c1	15	·	39	9	·	·
CC(C)Oc1ccc(C(=O)Nc2ccc(Cl)c(S(=O)(=O)Nc3ccc(Cl)cc3)c2)cc1	39	24	24	29	-4	110*
O=C(Nc1cccc(Cl)c1N1CCCC1)c1cc2ccccc2o1	10	20	5	1	20	73*
Cc1c(NC(=O)C(C)Sc2n[nH]c(N)n2)c(=O)n(-c2ccccc2)n1C (stereo unspecified)	-2	38*	-5	6	0	7
Oc1ccc(Cl)cc1-c1cc(C(F)(F)C(F)F)nc(-c2ccccc2)n1	3	43*	15	15	-3	2
COc1cc(/C=C/c2ccc3cccc(O)c3n2)cc(OC)c1OC	10	-6	20	17	8	96*
Fc1ccc2c(c1)C1C=CCC1C(c1cc3c(cc1Br)OCO3)N2 (stereo unspecified)	35	12	27	12	2	73*
O=c1c2ccccc2c(C=Nc2ccc(O)cc2)c(O)n1Cc1ccccc1	21	·	11	19	17	67*
O=C(Nc1ccc(C(=O)NCc2ccc(F)cc2)cc1)C1=CSCCO1	30	6	27	1	11	51*
O=C(Nc1ccc(C(F)(F)F)cc1Cl)c1ccc(Cn2cc(Br)cn2)o1	37	5	24	7	23	-2
CSCCC(NC(=O)c1ccco1)C(=O)NNC(=O)c1n[nH]c(=O)c2ccccc12 (stereo unspecified)	-12	·	-11	6	-11	·
O=C(CN1CCCC1)Nc1ccc(Br)cc1[N+](=O)[O-]	-3	-8	-1	0	10	1
CC1=C(C(=O)N2CCCCC2)C2(CCC(C)CC2)OC1=O (stereo unspecified)	14	10	21	16	-1	-3
CCCCNC(=O)c1cc(-c2ccc(OC)c(OC)c2)on1	12	43*	-13	-7	18	-10
COC(=O)C1=C(C)NC(=O)NC1c1ccc(OC(=O)c2ccco2)cc1 (stereo unspecified)	5	18*	8	8	0	-1
COCCNC(=S)N(c1ccccc1)C(C)C	5	40*	14	3	-2	1
CCOC(=O)c1ccc(NC(=O)N2CCCCCC2)cc1	3	43*	16	5	28	1
COc1cccc(-c2nnc(NC(=O)c3ccc(S(=O)(=O)N4CC(C)OC(C)C4)cc3)o2)c1 (stereo unspecified)	27	1	26	25	3	93*

High-throughput results: PubChem, several laboratories
